# The whole screen tested about 2,000 compounds, of which about 110 (5.5%) showed an effect of 50% or more. This excerpt belongs to a sample that is enriched for strong results.
# Biological target: Genome polyprotein (dengue virus type 2) (UniProt P29990)
# [1] = Thailand/16681/1984, Concentration 25.0 uM, Number of replicates 1.0
compound,measurement,setting,value
Cn1cc(NC(=O)c2ccccc2C(F)(F)F)c(-c2ccc(F)nc2)n1,inhibition,"Thailand/16681/1984, Concentration 49.5 uM, Number of replicates 2.0, Standard deviation 3.6499634215033607 %",-3.01%
same,inhibition,"Thailand/16681/1984, Concentration 99.01 uM, Number of replicates 2.0, Standard deviation 1.5811035342397435 %",-2.37%
same,inhibition,"Thailand/16681/1984, Concentration 198.0 uM, Number of replicates 2.0, Standard deviation 0.8634737807980869 %",-2.26%
O=Cc1ccc(N2CCC(C(=O)Nc3c(Cl)cncc3Cl)CC2)cc1,inhibition,[1],12.4%
Cc1cc(CO)c2cccc(Cc3cccc(C(=O)NC[C@H](C)O)c3)c2n1,inhibition,"Thailand/16681/1984, Concentration 49.95 uM, Number of replicates 2.0, Standard deviation 1.3417230059830858 %",-6.96%
same,inhibition,"Thailand/16681/1984, Concentration 99.9 uM, Number of replicates 2.0, Standard deviation 0.8544771145149516 %",-2.86%
Cc1cc(CO)c2cccc(Cc3cccc(C(=O)NCC(=O)O)c3)c2n1,inhibition,"Thailand/16681/1984, Concentration 49.95 uM, Number of replicates 2.0, Standard deviation 0.8336363408632846 %",63.2%
same,inhibition,"Thailand/16681/1984, Concentration 99.9 uM, Number of replicates 2.0, Standard deviation 0.025873444538655716 %",79.2%
Cc1cc(CO)c2cccc(Cc3ccccc3C(=O)NCC(=O)O)c2n1,inhibition,"Thailand/16681/1984, Concentration 49.95 uM, Number of replicates 2.0, Standard deviation 0.8422599232434016 %",38.5%
same,inhibition,"Thailand/16681/1984, Concentration 99.9 uM, Number of replicates 2.0, Standard deviation 0.5627042603428867 %",64.9%
Cc1cc(CO)c2cccc(Cc3ccccc3C(=O)NC[C@H](C)O)c2n1,inhibition,"Thailand/16681/1984, Concentration 49.95 uM, Number of replicates 2.0, Standard deviation 0.37872955767016525 %",-3.03%
same,inhibition,"Thailand/16681/1984, Concentration 99.9 uM, Number of replicates 2.0, Standard deviation 0.20409716758521712 %",0.577%
Cc1cc(CO)c2cccc(Cc3ccccc3C(=O)NCC(N)=O)c2n1,inhibition,"Thailand/16681/1984, Concentration 49.95 uM, Number of replicates 2.0, Standard deviation 0.5253345885233084 %",1.79%
same,inhibition,"Thailand/16681/1984, Concentration 99.9 uM, Number of replicates 2.0, Standard deviation 0.6122918820772879 %",9.88%
Cc1cc(CO)c2cccc(Cc3cccc(C(=O)NCC(N)=O)c3)c2n1,inhibition,"Thailand/16681/1984, Concentration 49.95 uM, Number of replicates 2.0, Standard deviation 0.5174294413229081 %",2.44%
same,inhibition,"Thailand/16681/1984, Concentration 99.9 uM, Number of replicates 2.0, Standard deviation 1.3216010889796208 %",17.6%
O=Cc1ccc(N2CCC(C(=O)N3CCc4ccc([N+](=O)[O-])cc4C3)CC2)cc1,inhibition,[1],16.6%
O=Cc1ccc(N2CCC(C(=O)NCC3CCC(C(F)(F)F)CC3)CC2)cc1 (stereo not drawn),inhibition,[1],12.8%
Cc1cc(C)nc(CCNC(=O)C2CCN(c3ccc(C=O)cc3)CC2)n1,inhibition,[1],10.6%
C[C@@H](CNc1cc(Cl)cc(C(=O)NC(C)(C)CO)c1)c1ccc(F)cc1,inhibition,"Thailand/16681/1984, Concentration 49.5 uM, Number of replicates 2.0, Standard deviation 1.7964155145983758 %",-4.87%
same,inhibition,"Thailand/16681/1984, Concentration 99.01 uM, Number of replicates 2.0, Standard deviation 2.367041527999976 %",-8.66%
O=Cc1ccc(N2CCC(C(=O)NCc3ccc(Br)cn3)CC2)cc1,inhibition,[1],13.7%
Cc1cc(CO)c2cccc(NC(=O)[C@@H]3CCCC[C@H]3C(=O)O)c2n1,inhibition,"Thailand/16681/1984, Concentration 49.95 uM, Number of replicates 2.0, Standard deviation 1.6403651221128503 %",4.53%
same,inhibition,"Thailand/16681/1984, Concentration 99.9 uM, Number of replicates 2.0, Standard deviation 0.7343808497949172 %",11.1%
Cc1cc(CO)c2cccc(NC(=O)[C@@H]3CCCC[C@H]3N)c2n1,inhibition,"Thailand/16681/1984, Concentration 49.95 uM, Number of replicates 2.0, Standard deviation 4.042326157041073 %",-9.54%
Cc1cc(CO)c2cccc(NC(=O)C3CNC3)c2n1,inhibition,"Thailand/16681/1984, Concentration 99.9 uM, Number of replicates 2.0, Standard deviation 1.2849235527062883 %",-8.19%
Cc1cc(CO)c2cccc(NC(=O)C3CC(N)C3)c2n1 (stereo not drawn),inhibition,"Thailand/16681/1984, Concentration 49.95 uM, Number of replicates 2.0, Standard deviation 0.3514210972334106 %",31.4%
same,inhibition,"Thailand/16681/1984, Concentration 99.9 uM, Number of replicates 2.0, Standard deviation 0.19619256829384746 %",78.8%
Cc1cc(CO)c2cccc(NC(=O)C3CCC(N)CC3)c2n1 (stereo not drawn),inhibition,"Thailand/16681/1984, Concentration 49.95 uM, Number of replicates 2.0, Standard deviation 0.3430335372049546 %",80.8%
same,inhibition,"Thailand/16681/1984, Concentration 99.9 uM, Number of replicates 2.0, Standard deviation 0.009052468710563864 %",98.8%
Cc1cc(CO)c2cccc(NC(=O)C3CCN(C)CC3)c2n1,inhibition,"Thailand/16681/1984, Concentration 99.9 uM, Number of replicates 2.0, Standard deviation 2.5723142976307076 %",0.725%
Cc1cc(CO)c2cccc(NC(=O)[C@H]3CCNC3)c2n1,inhibition,"Thailand/16681/1984, Concentration 49.95 uM, Number of replicates 2.0, Standard deviation 1.8979597481282788 %",-0.539%
same,inhibition,"Thailand/16681/1984, Concentration 99.9 uM, Number of replicates 2.0, Standard deviation 1.976292784952565 %",2.99%
Cc1cc(CO)c2cccc(NC(=O)C3CCC(CN)CC3)c2n1 (stereo not drawn),inhibition,"Thailand/16681/1984, Concentration 49.95 uM, Number of replicates 2.0, Standard deviation 1.7984525560806044 %",96%
same,inhibition,"Thailand/16681/1984, Concentration 99.9 uM, Number of replicates 2.0, Standard deviation 0.012834221133749364 %",98.2%
Cc1cc(CO)c2cccc(NC(=O)CNC3CC3)c2n1,inhibition,"Thailand/16681/1984, Concentration 49.95 uM, Number of replicates 2.0, Standard deviation 1.6119901778213759 %",15.9%
same,inhibition,"Thailand/16681/1984, Concentration 99.9 uM, Number of replicates 2.0, Standard deviation 1.4451149573517064 %",30.7%
Cc1cc(CO)c2cccc(NC(=O)[C@@H]3CC(=O)CCN3)c2n1,inhibition,"Thailand/16681/1984, Concentration 49.95 uM, Number of replicates 2.0, Standard deviation 1.684279261738791 %",1.29%
same,inhibition,"Thailand/16681/1984, Concentration 99.9 uM, Number of replicates 2.0, Standard deviation 1.6842793565692 %",-1.57%
CN(CCc1ccccc1F)C(=O)C1CCN(c2ccc(C=O)cc2)CC1,inhibition,[1],13.4%
O=Cc1ccc(N2CCC(C(=O)Nc3ccc([N+](=O)[O-])c4ccccc34)CC2)cc1,inhibition,[1],13.5%
CN(Cc1nc2ccsc2c(=O)[nH]1)C(=O)C1CCN(c2ccc(C=O)cc2)CC1,inhibition,[1],11.8%
O=Cc1ccc(N2CCC(C(=O)N[C@H](c3ccccc3)C(F)(F)F)CC2)cc1,inhibition,[1],13.1%
